This note sets out measurements from PubChem BioAssay.

The test system of experiment [1] is Plasmodium falciparum Sir2 (PF13_0152, Sir2A). The experiment in a line: Plasmodium falciparum Sir2A binding compounds – biochemical, small-molecule microarray, 635 nm fluorescence, primary screen (AID 1098).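 Further: score merges spot fluorescence intensity with its signal-to-noise ratio.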 Particulars: fluorescence 635 nm, higher = more signal.
Experiment [2] is described as follows: probe aDKK1 binding to arrayed compounds – biochemical, biotinylated probe, 635/667 nm fluorescence, primary screen (AID 1099).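 Further: score merges 667nm spot fluorescence with signal to noise across triplicate slides.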 As to conditions: small-molecule microarray, higher = more signal.
Experiment [3] in a line: probe aCHRDL2 binding to arrayed compounds – biochemical, biotinylated probe, 635/667 nm fluorescence, primary screen (AID 1100). Particulars: small-molecule microarray, higher = more signal.
Experiment [4] can be described thus: change in splice reporter luminescence, either direction, cell-based, HEK293, spliceosome inhibition project, primary screen (AID 1101).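 Further: HEK293 cells carrying a splicing-competent luciferase reporter gene; test concentration not given here.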 Particulars: HEK293 splicing luciferase reporter, 24 h, higher = more signal, called active from +8 up or from −8 down.
Experiment [5] has as its target Fibroblast growth factor 10 (Homo sapiens) (UniProt O15520). The experiment in a line: compounds binding fibroblast growth factor 10 – biochemical, small-molecule microarray, 635 nm fluorescence, primary screen (AID 1102). Particulars: FGF10 binding, fluorescence 635 nm, higher = more signal.
In experiment [6] the test system is glycogen synthase kinase-3 (GSK3A per assay name; protocol says GSK3B). The experiment in a line: compounds binding glycogen synthase kinase-3 – biochemical, small-molecule microarray, 635 nm fluorescence, GSK3A, primary screen (AID 1103). Further: the record names both GSK3A and GSK3B. Particulars: fluorescence 635 nm, higher = more signal.
In experiment [7] the target is Epidermal growth factor receptor (Homo sapiens) (UniProt P00533). In words: compounds binding epidermal growth factor receptor – biochemical, small-molecule microarray, 635 nm fluorescence, primary screen (AID 1104).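 Further: score merges 667 nm emission intensity with spot signal to noise over triplicate slides.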 Particulars: EGFR binding, higher = more signal.
Sequence of Epidermal growth factor receptor (Homo sapiens) (P00533 whole entry, looked up): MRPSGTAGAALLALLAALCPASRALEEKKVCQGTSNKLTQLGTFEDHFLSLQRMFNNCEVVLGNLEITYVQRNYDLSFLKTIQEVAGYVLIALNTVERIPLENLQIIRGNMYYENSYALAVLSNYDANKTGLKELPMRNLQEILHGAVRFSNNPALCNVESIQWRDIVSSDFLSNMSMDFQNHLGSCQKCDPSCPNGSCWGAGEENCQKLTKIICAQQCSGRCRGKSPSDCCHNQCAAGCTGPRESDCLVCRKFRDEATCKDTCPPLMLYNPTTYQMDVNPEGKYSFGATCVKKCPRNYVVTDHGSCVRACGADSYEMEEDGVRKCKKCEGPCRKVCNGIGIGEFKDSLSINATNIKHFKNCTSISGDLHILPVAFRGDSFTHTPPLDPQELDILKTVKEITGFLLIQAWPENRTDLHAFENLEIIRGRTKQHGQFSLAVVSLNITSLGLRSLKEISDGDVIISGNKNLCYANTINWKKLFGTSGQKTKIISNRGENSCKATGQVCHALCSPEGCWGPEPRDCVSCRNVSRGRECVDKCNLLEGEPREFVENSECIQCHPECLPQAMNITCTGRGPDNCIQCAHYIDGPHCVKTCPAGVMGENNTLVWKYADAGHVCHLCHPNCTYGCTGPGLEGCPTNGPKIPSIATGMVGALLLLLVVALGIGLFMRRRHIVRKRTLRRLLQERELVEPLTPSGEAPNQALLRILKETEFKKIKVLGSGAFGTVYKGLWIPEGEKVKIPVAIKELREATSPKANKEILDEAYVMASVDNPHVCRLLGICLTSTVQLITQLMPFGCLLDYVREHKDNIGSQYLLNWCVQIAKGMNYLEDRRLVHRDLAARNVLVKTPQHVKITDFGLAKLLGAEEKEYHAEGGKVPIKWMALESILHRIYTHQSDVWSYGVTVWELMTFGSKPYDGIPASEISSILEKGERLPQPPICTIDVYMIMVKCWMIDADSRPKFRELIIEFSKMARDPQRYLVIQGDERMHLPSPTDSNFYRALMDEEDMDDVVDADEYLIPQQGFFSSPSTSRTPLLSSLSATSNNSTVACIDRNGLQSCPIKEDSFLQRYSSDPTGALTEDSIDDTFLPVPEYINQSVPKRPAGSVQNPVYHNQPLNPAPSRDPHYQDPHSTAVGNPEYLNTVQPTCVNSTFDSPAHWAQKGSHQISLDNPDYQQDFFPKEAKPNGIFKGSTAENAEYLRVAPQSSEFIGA
Experiment [8] addresses Follistatin-related protein 3 (Homo sapiens) (UniProt O95633). The experiment in a line: compounds binding follistatin-related protein 3 – biochemical, small-molecule microarray, 635 nm fluorescence, primary screen (AID 1105).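 Further: score merges emission near 667 nm and signal to noise per printed spot across three slides.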 As to conditions: FSTL3 binding, higher = more signal.
For experiment [9], the target named is Dickkopf-related protein 1 (Homo sapiens) (UniProt O94907). The experiment in a line: small molecules binding DKK1 protein – biochemical, small-molecule microarray, 635 nm fluorescence scan, primary screen (AID 1106).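 Further: score merges emission near 667 nm with signal to noise over three replicate slides.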 Particulars: higher = more signal.
Sequence of Dickkopf-related protein 1 (Homo sapiens) (O94907 whole entry, looked up): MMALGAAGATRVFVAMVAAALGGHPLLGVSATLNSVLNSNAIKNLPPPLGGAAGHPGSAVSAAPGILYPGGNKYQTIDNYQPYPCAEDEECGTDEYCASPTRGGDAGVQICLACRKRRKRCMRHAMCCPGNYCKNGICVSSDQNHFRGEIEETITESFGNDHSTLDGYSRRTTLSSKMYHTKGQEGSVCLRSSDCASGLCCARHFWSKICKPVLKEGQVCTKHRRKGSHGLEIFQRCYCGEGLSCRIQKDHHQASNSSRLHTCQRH
Experiment [10] has as its system Inhibin beta A chain (activin A). In words: small molecules binding activin A – biochemical, small-molecule microarray, 635 nm fluorescence scan, primary screen (AID 1107).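 Further: mouse activin A protein probed at 4.33 µg/mL on printed slides; score merges bound-protein fluorescence near 667 nm with spot signal-to-noise.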 As to conditions: INHBA, higher = more signal.
In experiment [11] the test system is Human papillomavirus type 1a protein E7 (residues 44-93). The experiment in a line: small molecules binding HPV E7 44-93 – biochemical, small-molecule microarray, residues 44-93, 635 nm fluorescence, primary screen (AID 1108).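 Further: E7 fragment applied at 1 µg/mL in TBST for 1 h at 4 C; score combines spot fluorescence with its signal to noise ratio.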 As to conditions: fluorescence 635 nm, higher = more signal.
The nature of experiment [12]: hepatitis C replication reporter changes, two-sided – Huh7 cells, luciferase reporter, HCV replication inhibitor project, primary screen (AID 1109).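 Further: huh7 hepatoma cells harbouring a luciferase neomycin HCV replicon reporter; luciferase luminescence as measure of HCV replicon replication; test concentration not given here.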 Particulars: Huh7 HCV replicon luciferase reporter, 48 h; higher = more signal.
Experiment [13] concerns the target Left-right determination factor 2 (Homo sapiens) (UniProt O00292). The experiment in a line: small molecules binding LEFTY2 protein – biochemical, small-molecule microarray, 635 nm fluorescence scan, primary screen (AID 1110). Particulars: higher = more signal.
Experiment [14] addresses Calmodulin-1 (Homo sapiens) (UniProt P0DP23). In words: small molecules binding calmodulin-1 with EGTA – biochemical, small-molecule microarray, Cy5-labelled CALM1, profiling panel (AID 1111).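 Further: labelled calmodulin applied in Tris saline Tween buffer holding calcium plus EGTA and DTT.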 As to conditions: Cy5-CALM1 binding fluorescence, higher = more signal.
Experiment [15] has the same target. In words: small molecules binding Ca-loaded calmodulin-1 – biochemical, small-molecule microarray, Cy5-labelled CALM1, plus calcium, artefact control for SMM control-protein annotation, profiling panel (AID 1112).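 Further: score merges spot fluorescence with signal to noise from triplicate slides.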 Particulars: Cy5-CALM1 binding fluorescence, higher = more signal.
Experiment [16] can be described thus: probe aWnt5a binding to arrayed compounds – biochemical, biotinylated probe, 635/667 nm fluorescence, primary screen (AID 1113).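 Further: score merges 667 nm fluorescence intensity with signal-to-noise per printed feature.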 Particulars: small-molecule microarray, higher = more signal.
A short description of experiment [17]: probe aShh binding to arrayed compounds – biochemical, biotinylated probe, 635/667 nm fluorescence, primary screen (AID 1114).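 Further: probe is biotin-labelled aShh protein from a stem cell growth factor screen; measures binding of labelled protein to compounds printed on the slide; score merges feature fluorescence at 667 nm with signal-to-noise.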 As to conditions: small-molecule microarray, higher = more signal.
The nature of experiment [18]: probe aNog binding to arrayed compounds – biochemical, biotinylated probe, 635/667 nm fluorescence, primary screen (AID 1115).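 Further: probe is biotinylated aNog protein used at 0.15 µg/mL for 1 h at 4 C; z-score combines 667 nm fluorescence of each spot with its signal to noise.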 As to conditions: small-molecule microarray, higher = more signal.
Experiment [19] has as its target Torsin-1A-interacting protein 1 (Homo sapiens) (UniProt Q5JTV8). The experiment in a line: compound microarray binding of lysate hLAP1 – cell lysate, small-molecule microarray, COS7 lysate, 635/667 nm fluorescence, primary screen (AID 1116). Particulars: 635 nm fluorescence, higher = more signal.
Experiment [20] deals with Alpha-bungarotoxin (Bungarus multicinctus) (UniProt P60615). The experiment in a line: compounds binding labelled alpha-BTX control protein – biochemical, small-molecule microarray, Alexa647 label, 635/667 nm fluorescence, artefact control for SMM control protein annotation, profiling panel (AID 1117). Particulars: alpha-BTX-A647 binding fluorescence, higher = more signal.
Sequence of Alpha-bungarotoxin (Bungarus multicinctus) (P60615 whole entry, looked up): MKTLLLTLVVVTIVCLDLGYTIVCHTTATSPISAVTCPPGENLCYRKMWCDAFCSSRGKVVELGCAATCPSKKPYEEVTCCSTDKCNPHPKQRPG

Active and inactive are the calls of the source.

Sequence of Torsin-1A-interacting protein 1 (Homo sapiens) (Q5JTV8 whole entry, looked up): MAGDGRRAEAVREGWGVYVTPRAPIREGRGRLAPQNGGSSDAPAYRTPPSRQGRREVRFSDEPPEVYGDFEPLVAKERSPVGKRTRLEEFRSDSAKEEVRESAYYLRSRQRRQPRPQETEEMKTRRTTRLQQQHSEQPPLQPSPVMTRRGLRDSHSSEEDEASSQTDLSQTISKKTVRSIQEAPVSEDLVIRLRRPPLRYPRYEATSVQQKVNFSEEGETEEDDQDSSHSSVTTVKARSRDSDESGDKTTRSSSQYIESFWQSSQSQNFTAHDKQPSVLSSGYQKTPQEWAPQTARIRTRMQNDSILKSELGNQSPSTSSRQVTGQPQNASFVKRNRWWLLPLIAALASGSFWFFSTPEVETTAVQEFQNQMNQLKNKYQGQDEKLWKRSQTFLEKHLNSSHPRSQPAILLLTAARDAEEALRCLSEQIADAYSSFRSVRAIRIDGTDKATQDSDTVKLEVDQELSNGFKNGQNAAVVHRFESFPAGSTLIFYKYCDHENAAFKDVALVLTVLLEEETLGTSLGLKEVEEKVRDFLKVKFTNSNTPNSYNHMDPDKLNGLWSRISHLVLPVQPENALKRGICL
Sequence of Follistatin-related protein 3 (Homo sapiens) (O95633 whole entry, looked up): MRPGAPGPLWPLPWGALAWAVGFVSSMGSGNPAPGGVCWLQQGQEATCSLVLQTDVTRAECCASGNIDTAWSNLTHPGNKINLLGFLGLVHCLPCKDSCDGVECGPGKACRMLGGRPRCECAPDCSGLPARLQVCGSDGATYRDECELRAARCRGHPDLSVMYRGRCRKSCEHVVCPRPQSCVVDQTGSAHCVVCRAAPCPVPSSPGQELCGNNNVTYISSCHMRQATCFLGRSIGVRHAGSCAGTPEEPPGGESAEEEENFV
Sequence of Left-right determination factor 2 (Homo sapiens) (O00292 whole entry, looked up): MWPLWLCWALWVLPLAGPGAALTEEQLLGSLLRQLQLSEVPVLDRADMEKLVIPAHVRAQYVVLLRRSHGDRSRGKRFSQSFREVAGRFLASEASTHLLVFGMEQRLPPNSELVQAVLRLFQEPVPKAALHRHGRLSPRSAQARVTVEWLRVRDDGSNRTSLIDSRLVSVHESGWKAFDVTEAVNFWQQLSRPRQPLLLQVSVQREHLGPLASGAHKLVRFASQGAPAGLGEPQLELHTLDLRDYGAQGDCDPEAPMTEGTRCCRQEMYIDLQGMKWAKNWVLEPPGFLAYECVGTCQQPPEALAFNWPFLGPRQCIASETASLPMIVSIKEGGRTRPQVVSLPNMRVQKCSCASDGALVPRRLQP
Sequence of Fibroblast growth factor 10 (Homo sapiens) (O15520 whole entry, looked up): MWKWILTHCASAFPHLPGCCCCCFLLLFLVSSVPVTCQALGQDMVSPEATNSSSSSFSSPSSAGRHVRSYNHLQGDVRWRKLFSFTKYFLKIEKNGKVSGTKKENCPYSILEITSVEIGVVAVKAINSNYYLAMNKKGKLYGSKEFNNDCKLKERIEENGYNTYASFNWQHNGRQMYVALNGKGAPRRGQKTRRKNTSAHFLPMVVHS

On to `Cc1ccc(S[C@]2(C(=O)NC(C)C)CC(=O)N(C3Cc4ccccc4C3)[C@@H]2c2ccc(CO)cc2I)cc1`, for which the composite z-score in [1] is 0.944; in [2] it was -0.253; in experiment [3] it was -0.398; in experiment [5] it was -0.651; in experiment [6], 0.1; in experiment [7], -0.922. Besides, the composite z-score in experiment [8] was -1.13; in [9] it was -1.18; in experiment [10], -0.696; in [11], -0.803; in experiment [13], -2.04; in experiment [14], -0.625. The composite z-score is -1.08 in experiment [15]; -0.596 in experiment [16]; -0.291 in experiment [17]; -1.12 in experiment [18]; -0.664 in experiment [19]; -0.365 in [20]. Further, the z-score in experiment [4] was -1.44 (inactive); in [12], -2.19.

For `O=C1c2ccccc2[C@](Cc2ccccc2I)(C(=O)NCc2ccccc2)[C@H](c2ccc(CO)cc2)N1C1CCCCC1`, the composite z-score was found to be 0.851 in experiment [1]; 0.969 in experiment [2]; 0.357 in [3]; 1.37 in experiment [5]; 1.08 in experiment [6]; 0.228 in [7]. For the same compound, the composite z-score came to 1.08 in experiment [8]; 0.837 in experiment [9]; 0.958 in experiment [10]; 1.4 in experiment [11]; 0.835 in [13]; 1.28 in experiment [14]. The composite z-score was 1.08 in experiment [15]; -0.0691 in experiment [16]; 0.217 in experiment [17]; 0.347 in [18]; 0.616 in [19]; 0.705 in experiment [20]. Moreover, the z-score in [4] was -0.216 (inactive); in [12], -1.93.

For `C[C@@H]1ON(c2ccc(C(=O)OC(C)(C)C)cc2)[C@H](c2ccc(Br)cc2)[C@H]1C(=O)N1C(=O)OC[C@H]1Cc1ccccc1`, the composite z-score in experiment [1] is 0.992; in experiment [2], -0.0749; in [3], -0.17; in experiment [5], 1.17; in experiment [6], 1.31; in experiment [7], 0.701. For the same compound, the composite z-score in experiment [8] was 1.21; in experiment [9] it was 1.11; in experiment [10], -0.109; in experiment [11], 1.38; in experiment [13], 0.498; in experiment [14], 0.79. Further, the composite z-score was -0.115 in [15]; -0.0643 in [16]; -0.138 in experiment [17]; 0.25 in experiment [18]; 0.323 in experiment [19]; 0.544 in experiment [20]. The figures for the z-score in experiment [4] and in experiment [12] were -0.65 (inactive) and 1.05, respectively.

On to `COCCOC(=O)N1C(=O)[C@@]2(c3ccccc31)[C@H](c1ccc(OCCO)cc1)N1[C@H](c3ccccc3)[C@H](c3ccccc3)OC(=O)[C@H]1[C@@H]2C(=O)Nc1nc2ccccc2s1`, for which the composite z-score in [1] is 1.45; in [2], -0.223; in experiment [3] it was 0.414; in experiment [5] it was 0.967; in experiment [6] it was 0.986; in [7], 0.545. The composite z-score in [8] worked out at 0.852; in experiment [9], 0.293; in experiment [10] it was 0.34; in experiment [11], 1.34; in [13], 0.492; in experiment [14] it was 1.68. The composite z-score in [15] was 0.397; in experiment [16] it was 0.0431; in [17], -0.0769; in experiment [18], 0.516; in experiment [19] it was 0.903; in [20], 1.13. Also, the z-score was 0.579 (inactive) in [4] and -1.33 in experiment [12].

With `CCCCN1CC=CC23O[C@@H]4C=CCOC(=O)[C@@H]4[C@H]2C(=O)N(C(C)CO)[C@@H]3C1=O` (stereo not given in full), the composite z-score was 1.1 in experiment [1]; 0.198 in experiment [2]; 0.774 in experiment [3]; -0.291 in experiment [5]; -1.44 in experiment [6]; -1.21 in [7]. Moreover, the composite z-score in experiment [8] is -1.22; in experiment [9] it was -1.14; in experiment [10] it was 0.286; in experiment [11] it was -1.31; in [13], -1.29; in experiment [14], -0.397. The composite z-score was 0.5 in [15]; -0.169 in experiment [16]; -0.209 in experiment [17]; 0.26 in experiment [18]; -0.194 in experiment [19]; -0.714 in experiment [20]. For the same compound, the figures for the z-score in experiment [4] and in experiment [12] were 0.408 (inactive) and -0.748, respectively.

Take `C=CCOC(=O)[C@@H]1[C@H]2C(=O)O[C@H](c3ccccc3)[C@H](c3ccccc3)N2[C@H](c2ccc(OCCOC(=O)[C@H]3C[C@H]4C(=O)N[C@@H](CCCCN(C)C)C(=O)N4[C@H]3c3cccc(OCCO)c3)cc2)[C@@]12C(=O)Nc1ccc(I)cc12`: the composite z-score was 1.41 in experiment [1]; 0.097 in [2]; -0.0926 in experiment [3]; 1.02 in [5]; 1.32 in experiment [6]; 0.605 in experiment [7]. The composite z-score in experiment [8] turned out to be 1.32; in [9], 0.626; in [10], 0.208; in experiment [11] it was 1.42; in [13], 0.724; in experiment [14] it was 0.993. The composite z-score in experiment [15] was -0.069; in experiment [16] it was -0.13; in experiment [17], 0.123; in experiment [18], -0.0863; in experiment [19], 1.03; in experiment [20], 2.07. The z-score in experiment [4] is 0.348 (inactive); in experiment [12], -1.14.
